ChEMBL document CHEMBL1961873, “Compounds: GSK PKIS; Assays: Nanosyn kinase panel” (2012)

Tests used:
[1] = system: Epidermal growth factor receptor (Homo sapiens), P00533 [T790M]; details: at 1 µM
[2] = system: Epidermal growth factor receptor (Homo sapiens), P00533 [L858R,T790M]; details: at 0.1 µM
[3] = system: Epidermal growth factor receptor (Homo sapiens), P00533 [L858R,T790M]; details: at 1 µM
[4] = target: Ephrin type-A receptor 2 (Homo sapiens) (UniProt P29317); details: at 0.1 µM
[5] = target: Ephrin type-A receptor 2 (Homo sapiens) (UniProt P29317); details: at 1 µM
[6] = target: T1, Ephrin type-A receptor 3 (Homo sapiens) (UniProt P29320); details: at 0.1 µM
T1 sequence (whole entry): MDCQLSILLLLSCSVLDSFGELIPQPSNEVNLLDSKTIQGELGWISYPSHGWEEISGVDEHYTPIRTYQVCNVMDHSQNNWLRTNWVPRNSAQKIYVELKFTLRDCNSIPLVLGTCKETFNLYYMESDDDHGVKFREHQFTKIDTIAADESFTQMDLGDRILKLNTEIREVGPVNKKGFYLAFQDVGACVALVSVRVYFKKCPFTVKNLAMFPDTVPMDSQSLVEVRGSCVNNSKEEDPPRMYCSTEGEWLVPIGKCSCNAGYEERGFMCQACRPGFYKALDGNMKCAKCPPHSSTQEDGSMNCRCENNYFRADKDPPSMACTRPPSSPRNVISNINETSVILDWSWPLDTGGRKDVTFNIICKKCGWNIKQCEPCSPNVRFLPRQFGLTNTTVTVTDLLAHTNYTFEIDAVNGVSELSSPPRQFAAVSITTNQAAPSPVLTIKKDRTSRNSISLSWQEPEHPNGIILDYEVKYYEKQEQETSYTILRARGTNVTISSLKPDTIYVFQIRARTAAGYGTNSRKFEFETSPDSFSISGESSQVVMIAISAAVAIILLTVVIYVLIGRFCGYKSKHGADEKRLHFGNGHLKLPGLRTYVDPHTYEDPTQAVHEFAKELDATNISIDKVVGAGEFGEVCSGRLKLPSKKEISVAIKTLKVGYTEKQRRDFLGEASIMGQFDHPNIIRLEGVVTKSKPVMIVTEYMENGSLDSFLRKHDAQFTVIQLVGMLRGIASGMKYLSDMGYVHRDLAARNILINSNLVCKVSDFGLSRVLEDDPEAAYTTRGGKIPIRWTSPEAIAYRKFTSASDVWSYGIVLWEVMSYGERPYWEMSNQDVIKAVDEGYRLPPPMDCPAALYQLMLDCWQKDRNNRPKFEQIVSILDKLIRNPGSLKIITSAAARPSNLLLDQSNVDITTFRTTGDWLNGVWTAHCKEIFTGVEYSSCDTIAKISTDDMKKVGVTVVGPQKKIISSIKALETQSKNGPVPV

[7] = target: T1, Ephrin type-A receptor 3 (Homo sapiens); details: at 1 µM
[8] = target: Ephrin type-A receptor 4 (Homo sapiens) (UniProt P54764); details: at 0.1 µM
[9] = target: Ephrin type-A receptor 4 (Homo sapiens) (UniProt P54764); details: at 1 µM
[10] = target: T2, Ephrin type-B receptor 2 (Homo sapiens) (UniProt P29323); details: at 0.1 µM
T2 sequence (whole entry): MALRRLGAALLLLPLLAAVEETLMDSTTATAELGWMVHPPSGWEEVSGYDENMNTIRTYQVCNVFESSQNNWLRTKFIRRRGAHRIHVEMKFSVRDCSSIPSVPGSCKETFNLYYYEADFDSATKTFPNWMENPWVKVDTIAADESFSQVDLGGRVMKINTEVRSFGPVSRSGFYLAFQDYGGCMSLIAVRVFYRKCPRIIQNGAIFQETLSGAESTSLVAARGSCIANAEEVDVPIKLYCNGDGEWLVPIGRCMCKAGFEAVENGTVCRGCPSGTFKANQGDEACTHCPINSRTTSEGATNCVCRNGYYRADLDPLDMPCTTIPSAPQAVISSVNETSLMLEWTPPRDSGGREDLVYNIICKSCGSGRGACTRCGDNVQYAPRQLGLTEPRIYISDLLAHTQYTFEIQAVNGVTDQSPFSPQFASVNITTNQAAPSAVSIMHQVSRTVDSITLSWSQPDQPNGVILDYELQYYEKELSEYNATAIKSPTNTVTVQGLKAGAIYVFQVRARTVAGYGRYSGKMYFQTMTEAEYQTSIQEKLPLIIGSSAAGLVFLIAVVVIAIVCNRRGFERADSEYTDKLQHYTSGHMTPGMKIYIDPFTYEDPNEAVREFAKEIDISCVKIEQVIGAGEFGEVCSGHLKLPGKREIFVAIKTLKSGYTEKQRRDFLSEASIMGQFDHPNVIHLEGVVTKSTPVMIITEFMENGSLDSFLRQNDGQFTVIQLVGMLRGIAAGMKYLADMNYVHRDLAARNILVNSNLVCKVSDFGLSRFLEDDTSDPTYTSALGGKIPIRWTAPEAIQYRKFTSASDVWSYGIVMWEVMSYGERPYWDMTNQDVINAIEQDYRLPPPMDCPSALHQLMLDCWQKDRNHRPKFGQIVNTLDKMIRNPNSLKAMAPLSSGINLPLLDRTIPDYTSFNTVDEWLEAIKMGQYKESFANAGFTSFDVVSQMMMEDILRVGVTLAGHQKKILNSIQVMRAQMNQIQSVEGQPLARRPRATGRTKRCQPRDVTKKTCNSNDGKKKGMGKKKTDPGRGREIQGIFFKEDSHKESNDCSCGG

[11] = target: T2, Ephrin type-B receptor 2 (Homo sapiens); details: at 1 µM
[12] = target: T3, Ephrin type-B receptor 3 (Homo sapiens) (UniProt P54753); details: at 0.1 µM
T3 sequence (whole entry): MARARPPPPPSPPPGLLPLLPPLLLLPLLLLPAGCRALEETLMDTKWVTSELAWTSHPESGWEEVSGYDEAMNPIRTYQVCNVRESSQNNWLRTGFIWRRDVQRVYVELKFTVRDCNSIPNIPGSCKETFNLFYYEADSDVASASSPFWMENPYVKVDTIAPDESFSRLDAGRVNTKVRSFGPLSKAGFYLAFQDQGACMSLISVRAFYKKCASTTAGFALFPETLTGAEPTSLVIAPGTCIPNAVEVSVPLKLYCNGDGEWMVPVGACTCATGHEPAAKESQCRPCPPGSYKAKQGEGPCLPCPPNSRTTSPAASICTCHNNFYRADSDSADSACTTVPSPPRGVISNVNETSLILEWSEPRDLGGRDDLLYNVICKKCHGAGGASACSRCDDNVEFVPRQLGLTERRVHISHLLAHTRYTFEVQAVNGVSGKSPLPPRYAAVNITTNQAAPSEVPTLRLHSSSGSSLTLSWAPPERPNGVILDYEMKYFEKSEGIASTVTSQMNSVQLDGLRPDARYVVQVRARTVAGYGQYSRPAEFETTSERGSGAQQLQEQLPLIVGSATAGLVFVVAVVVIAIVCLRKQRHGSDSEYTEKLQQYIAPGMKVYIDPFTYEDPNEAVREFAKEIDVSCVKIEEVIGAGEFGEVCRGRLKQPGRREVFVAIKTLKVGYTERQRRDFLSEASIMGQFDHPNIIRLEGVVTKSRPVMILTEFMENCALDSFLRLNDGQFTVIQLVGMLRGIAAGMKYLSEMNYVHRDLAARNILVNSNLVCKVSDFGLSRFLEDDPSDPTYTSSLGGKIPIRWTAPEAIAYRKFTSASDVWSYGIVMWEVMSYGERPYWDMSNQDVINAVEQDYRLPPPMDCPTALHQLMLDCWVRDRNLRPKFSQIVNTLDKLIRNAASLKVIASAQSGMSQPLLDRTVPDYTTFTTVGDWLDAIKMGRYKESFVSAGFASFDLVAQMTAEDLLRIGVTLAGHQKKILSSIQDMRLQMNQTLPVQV

[13] = target: T3, Ephrin type-B receptor 3 (Homo sapiens); details: at 1 µM
[14] = target: T4, Ephrin type-B receptor 4 (Homo sapiens) (UniProt P54760); details: at 0.1 µM
T4 sequence (whole entry): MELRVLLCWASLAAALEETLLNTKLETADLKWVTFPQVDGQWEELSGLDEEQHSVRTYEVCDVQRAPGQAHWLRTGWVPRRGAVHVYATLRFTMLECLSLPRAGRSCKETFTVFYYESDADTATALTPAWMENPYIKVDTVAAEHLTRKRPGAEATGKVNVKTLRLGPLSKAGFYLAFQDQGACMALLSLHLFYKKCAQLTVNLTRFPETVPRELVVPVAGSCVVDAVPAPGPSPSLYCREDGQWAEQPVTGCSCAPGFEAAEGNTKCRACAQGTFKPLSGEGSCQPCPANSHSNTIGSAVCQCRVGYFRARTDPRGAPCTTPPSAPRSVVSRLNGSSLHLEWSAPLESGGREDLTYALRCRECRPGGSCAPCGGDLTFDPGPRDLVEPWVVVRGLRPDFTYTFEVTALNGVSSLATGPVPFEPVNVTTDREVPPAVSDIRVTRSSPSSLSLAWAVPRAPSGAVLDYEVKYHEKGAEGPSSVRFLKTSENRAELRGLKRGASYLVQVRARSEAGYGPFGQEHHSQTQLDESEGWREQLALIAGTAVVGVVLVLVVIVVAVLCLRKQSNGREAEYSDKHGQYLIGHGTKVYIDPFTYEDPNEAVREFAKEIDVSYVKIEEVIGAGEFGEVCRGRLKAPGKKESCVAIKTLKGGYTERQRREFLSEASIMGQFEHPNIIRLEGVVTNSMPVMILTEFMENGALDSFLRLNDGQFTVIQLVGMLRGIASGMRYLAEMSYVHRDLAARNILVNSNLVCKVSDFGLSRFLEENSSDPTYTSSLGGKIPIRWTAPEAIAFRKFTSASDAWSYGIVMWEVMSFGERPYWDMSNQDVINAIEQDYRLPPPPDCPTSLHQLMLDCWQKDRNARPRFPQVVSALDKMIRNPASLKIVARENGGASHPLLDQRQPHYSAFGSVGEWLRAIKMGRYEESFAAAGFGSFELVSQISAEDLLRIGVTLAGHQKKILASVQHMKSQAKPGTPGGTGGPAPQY

[15] = target: T4, Ephrin type-B receptor 4 (Homo sapiens); details: at 1 µM
[16] = target: Receptor tyrosine-protein kinase erbB-2 (Homo sapiens) (UniProt P04626); details: at 0.1 µM
Receptor tyrosine-protein kinase erbB-2 (Homo sapiens), sequence (P04626 whole entry): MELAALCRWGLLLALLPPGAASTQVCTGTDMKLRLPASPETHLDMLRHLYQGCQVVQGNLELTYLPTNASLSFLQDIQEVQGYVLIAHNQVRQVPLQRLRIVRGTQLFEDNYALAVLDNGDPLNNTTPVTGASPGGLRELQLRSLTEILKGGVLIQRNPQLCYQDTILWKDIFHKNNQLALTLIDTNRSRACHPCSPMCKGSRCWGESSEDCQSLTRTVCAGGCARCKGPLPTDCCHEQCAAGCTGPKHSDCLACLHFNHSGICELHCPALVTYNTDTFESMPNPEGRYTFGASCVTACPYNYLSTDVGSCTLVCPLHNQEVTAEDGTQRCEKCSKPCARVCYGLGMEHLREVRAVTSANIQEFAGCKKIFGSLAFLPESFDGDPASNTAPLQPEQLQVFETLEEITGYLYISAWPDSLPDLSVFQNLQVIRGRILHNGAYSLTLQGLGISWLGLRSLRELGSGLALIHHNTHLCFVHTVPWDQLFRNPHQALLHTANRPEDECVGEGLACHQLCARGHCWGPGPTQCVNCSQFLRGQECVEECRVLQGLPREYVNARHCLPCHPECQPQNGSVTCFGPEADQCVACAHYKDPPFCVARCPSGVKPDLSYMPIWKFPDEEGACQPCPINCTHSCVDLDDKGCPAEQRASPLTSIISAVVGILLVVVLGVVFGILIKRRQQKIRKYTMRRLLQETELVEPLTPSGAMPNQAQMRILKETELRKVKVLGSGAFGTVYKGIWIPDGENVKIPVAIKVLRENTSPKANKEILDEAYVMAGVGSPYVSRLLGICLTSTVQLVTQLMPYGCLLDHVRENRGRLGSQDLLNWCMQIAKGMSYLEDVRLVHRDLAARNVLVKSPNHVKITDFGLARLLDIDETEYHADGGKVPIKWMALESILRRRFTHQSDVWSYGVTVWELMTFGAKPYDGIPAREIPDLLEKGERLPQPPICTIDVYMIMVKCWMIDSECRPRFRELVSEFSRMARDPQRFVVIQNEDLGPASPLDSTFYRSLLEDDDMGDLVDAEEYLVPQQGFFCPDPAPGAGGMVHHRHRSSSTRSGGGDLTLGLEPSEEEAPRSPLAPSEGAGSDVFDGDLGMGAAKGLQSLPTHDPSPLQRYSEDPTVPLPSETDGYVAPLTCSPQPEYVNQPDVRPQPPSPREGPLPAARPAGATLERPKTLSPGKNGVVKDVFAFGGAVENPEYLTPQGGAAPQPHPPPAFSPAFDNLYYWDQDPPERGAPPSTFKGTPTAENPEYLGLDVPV

[17] = target: Receptor tyrosine-protein kinase erbB-2 (Homo sapiens) (UniProt P04626); details: at 1 µM
[18] = target: Receptor tyrosine-protein kinase erbB-4 (Homo sapiens) (UniProt Q15303); details: at 0.1 µM
Receptor tyrosine-protein kinase erbB-4 (Homo sapiens), sequence (Q15303 whole entry): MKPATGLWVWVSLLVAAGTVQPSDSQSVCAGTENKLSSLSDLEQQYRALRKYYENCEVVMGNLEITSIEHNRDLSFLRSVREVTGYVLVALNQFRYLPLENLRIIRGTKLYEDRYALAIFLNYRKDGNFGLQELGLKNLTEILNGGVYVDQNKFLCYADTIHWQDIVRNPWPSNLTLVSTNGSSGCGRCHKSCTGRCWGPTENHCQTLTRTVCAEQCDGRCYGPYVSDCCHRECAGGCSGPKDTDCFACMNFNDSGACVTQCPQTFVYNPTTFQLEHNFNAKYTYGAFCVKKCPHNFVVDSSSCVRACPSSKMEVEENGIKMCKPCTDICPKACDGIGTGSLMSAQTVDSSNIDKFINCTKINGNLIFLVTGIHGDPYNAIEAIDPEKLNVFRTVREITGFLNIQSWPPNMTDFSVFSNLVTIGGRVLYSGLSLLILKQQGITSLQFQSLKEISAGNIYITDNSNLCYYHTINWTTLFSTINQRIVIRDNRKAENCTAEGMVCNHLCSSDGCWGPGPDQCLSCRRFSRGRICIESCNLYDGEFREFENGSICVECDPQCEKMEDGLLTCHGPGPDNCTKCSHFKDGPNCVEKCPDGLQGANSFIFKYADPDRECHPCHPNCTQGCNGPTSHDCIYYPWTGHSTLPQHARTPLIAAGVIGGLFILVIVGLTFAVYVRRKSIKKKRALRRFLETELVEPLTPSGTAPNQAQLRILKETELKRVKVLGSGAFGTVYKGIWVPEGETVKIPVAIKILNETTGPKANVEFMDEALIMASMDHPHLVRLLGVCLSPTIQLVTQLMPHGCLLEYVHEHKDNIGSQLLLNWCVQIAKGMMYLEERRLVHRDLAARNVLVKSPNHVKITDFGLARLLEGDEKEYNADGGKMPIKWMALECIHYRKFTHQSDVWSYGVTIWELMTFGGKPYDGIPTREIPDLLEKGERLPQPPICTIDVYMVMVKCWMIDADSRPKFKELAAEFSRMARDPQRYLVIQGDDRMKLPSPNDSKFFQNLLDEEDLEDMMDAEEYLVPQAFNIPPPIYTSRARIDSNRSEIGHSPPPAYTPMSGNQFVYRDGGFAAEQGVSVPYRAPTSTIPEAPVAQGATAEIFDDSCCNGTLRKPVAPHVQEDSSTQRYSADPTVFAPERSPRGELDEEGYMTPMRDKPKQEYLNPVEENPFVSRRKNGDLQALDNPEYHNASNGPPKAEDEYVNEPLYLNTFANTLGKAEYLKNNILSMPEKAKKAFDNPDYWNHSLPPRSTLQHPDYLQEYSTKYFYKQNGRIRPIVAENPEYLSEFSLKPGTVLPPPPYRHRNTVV

[19] = target: Receptor tyrosine-protein kinase erbB-4 (Homo sapiens) (UniProt Q15303); details: at 1 µM
[20] = target: Tyrosine-protein kinase Fer (Homo sapiens) (UniProt P16591); details: at 0.1 µM;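 also: reported figures are averaged percent inhibition of FER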
Tyrosine-protein kinase Fer (Homo sapiens), sequence (P16591 whole entry, looked up): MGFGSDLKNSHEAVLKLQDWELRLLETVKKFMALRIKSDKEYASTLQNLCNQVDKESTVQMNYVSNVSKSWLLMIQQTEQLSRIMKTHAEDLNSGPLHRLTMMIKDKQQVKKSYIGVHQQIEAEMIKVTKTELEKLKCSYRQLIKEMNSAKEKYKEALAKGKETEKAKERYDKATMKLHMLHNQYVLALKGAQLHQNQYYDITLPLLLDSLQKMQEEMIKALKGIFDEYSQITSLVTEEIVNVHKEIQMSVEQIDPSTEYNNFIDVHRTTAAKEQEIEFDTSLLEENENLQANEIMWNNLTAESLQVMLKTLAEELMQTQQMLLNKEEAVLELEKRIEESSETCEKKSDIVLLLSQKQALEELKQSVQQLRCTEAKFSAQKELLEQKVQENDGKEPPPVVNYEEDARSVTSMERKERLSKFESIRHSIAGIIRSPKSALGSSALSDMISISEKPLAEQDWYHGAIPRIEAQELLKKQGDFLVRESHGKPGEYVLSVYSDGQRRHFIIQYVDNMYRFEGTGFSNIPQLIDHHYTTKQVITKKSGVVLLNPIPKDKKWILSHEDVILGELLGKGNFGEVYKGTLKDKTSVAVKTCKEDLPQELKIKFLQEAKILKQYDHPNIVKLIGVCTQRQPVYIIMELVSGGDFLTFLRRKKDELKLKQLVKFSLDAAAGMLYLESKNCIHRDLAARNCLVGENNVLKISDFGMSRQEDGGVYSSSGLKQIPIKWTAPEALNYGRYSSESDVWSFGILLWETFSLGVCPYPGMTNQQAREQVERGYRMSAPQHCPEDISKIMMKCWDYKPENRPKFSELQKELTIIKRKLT

Epidermal growth factor receptor (Homo sapiens), P00533 [L858R,T790M], sequence (P00533 whole entry T790M/L858R, looked up): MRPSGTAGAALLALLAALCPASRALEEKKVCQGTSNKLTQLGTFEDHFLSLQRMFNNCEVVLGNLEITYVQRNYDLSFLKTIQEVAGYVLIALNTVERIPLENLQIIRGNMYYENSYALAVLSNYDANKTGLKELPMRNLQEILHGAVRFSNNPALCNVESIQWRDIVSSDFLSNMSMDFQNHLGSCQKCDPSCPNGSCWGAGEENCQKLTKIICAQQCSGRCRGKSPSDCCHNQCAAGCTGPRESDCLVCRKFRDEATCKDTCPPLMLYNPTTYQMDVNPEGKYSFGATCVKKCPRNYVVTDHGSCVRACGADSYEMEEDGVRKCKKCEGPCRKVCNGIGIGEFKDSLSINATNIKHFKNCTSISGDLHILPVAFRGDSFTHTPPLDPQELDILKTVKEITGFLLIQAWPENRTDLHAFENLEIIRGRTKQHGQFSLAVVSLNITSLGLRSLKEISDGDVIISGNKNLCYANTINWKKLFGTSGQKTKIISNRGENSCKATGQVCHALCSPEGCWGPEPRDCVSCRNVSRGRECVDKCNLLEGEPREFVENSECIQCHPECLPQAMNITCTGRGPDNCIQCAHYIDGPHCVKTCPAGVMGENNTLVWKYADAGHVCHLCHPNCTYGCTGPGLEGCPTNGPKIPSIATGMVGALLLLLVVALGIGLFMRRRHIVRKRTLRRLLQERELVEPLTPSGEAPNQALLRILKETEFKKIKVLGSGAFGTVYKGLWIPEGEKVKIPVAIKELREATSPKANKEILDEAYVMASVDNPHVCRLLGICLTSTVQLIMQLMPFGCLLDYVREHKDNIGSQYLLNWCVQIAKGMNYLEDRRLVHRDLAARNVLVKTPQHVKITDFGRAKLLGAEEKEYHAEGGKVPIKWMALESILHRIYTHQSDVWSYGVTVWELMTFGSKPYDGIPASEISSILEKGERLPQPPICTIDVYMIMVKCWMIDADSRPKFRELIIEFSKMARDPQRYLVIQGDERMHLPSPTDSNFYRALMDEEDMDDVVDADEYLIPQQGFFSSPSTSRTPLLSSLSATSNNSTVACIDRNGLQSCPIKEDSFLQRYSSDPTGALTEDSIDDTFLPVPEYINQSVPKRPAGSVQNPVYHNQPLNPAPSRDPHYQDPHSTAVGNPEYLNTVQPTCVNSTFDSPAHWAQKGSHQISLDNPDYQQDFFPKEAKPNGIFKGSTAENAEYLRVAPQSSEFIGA

Structure (SMILES)	inhibition [1]	inhibition [2]	inhibition [3]	inhibition [4]	inhibition [5]	inhibition [6]	inhibition [7]	inhibition [8]	inhibition [9]	inhibition [10]	inhibition [11]	inhibition [12]	inhibition [13]	inhibition [14]	inhibition [15]	inhibition [16]	inhibition [17]	inhibition [18]	inhibition [19]	inhibition [20]
NS(=O)(=O)c1ccc(N/N=C2\C(=O)Nc3ccc(C(=O)NCCCn4ccnc4)cc32)cc1	5.05%	1.54%	4.72%	0.32%	2.41%	1.95%	4.65%	9.78%	18.2%	5.33%	13.3%	5.75%	4.37%	1.61%	5.27%	4.39%	5.69%	8.45%	14.6%	–
Cc1nnc(-c2ccc(C)c(-c3ccc(C(=O)NCc4ccc(Cl)cc4)cc3)c2)o1	3.59%	1.86%	2.04%	-3.78%	-3.32%	-0.26%	-1.93%	6.29%	5.1%	2.73%	2.23%	1.15%	-1.34%	-0.5%	-2.62%	5.39%	4.99%	3.42%	7.48%	3.34%
C[C@@H](Oc1cc(-n2cnc3ccc(OC4CCN(C)CC4)cc32)sc1C(N)=O)c1ccccc1Cl	1.48%	1.1%	6.15%	-2.62%	-3.66%	-0.17%	-0.53%	7.06%	9.83%	7.8%	7.99%	-1.42%	-0.38%	-3.06%	-1.28%	2.36%	2.65%	1.1%	6.83%	3.05%
COc1cc(C)c(N(C)C(=O)CN(C)C)cc1Nc1nc(Nc2cccc(F)c2C(N)=O)c2cc[nH]c2n1	1.09%	-0.19%	1.92%	-2.68%	-4.61%	-1.1%	-3.2%	3.77%	-1.31%	2.81%	4.5%	-1.17%	-3.39%	-2.25%	-3.91%	-0.03%	-3.53%	4.41%	4.97%	9.81%
COc1cc(Nc2ncc3c(C)nc(-c4cccc(Oc5ccccc5)c4)n3n2)cc(OC)c1OC	-1.01%	1.23%	-0.96%	1.16%	-0.33%	3.2%	1.56%	5.4%	3.74%	4.87%	8.52%	4.24%	1.21%	2.59%	2.97%	1.99%	-3.48%	7.04%	8.43%	3.91%
O=C(Nc1ccc(Oc2ccc3[nH]c(NC(=O)c4ccccc4)nc3c2)cc1)Nc1cc(C(F)(F)F)ccc1F	5.49%	1.07%	2.34%	2.75%	26%	4.22%	8.94%	13.4%	64.2%	13.7%	61.8%	5.05%	8.33%	3.63%	27.5%	2.77%	4.41%	6.9%	9.12%	1.59%
NS(=O)(=O)c1ccc(N/N=C2\C(=O)Nc3ccc(-c4cnco4)cc32)cc1	1.56%	-2.11%	5.42%	-5.84%	-4.92%	-2.34%	0.23%	5.13%	10.8%	6.73%	7.61%	-2.23%	-3.53%	-2.49%	-0.26%	4.9%	13.6%	5.79%	14.2%	1.03%
